Measurements as given in PubChem BioAssay AID624346 (National Center for Advancing Translational Sciences (NCATS), 2012).
Inconclusive results are not listed. Active and inactive are the calls of the source.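 How the source made its calls: active means potency, the concentration giving half inhibition in the gel assay, of 75 µM or lower; inconclusive means potency above 75 µM yet under 100 µM; inactive means potency of 100 µM or weaker, or none.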

Target: Ubiquitin carboxyl-terminal hydrolase 1 (Homo sapiens) + WD repeat-containing protein 48 (Homo sapiens) (UniProt O94782+Q8TAF3)
Sequence (O94782 whole entry, looked up): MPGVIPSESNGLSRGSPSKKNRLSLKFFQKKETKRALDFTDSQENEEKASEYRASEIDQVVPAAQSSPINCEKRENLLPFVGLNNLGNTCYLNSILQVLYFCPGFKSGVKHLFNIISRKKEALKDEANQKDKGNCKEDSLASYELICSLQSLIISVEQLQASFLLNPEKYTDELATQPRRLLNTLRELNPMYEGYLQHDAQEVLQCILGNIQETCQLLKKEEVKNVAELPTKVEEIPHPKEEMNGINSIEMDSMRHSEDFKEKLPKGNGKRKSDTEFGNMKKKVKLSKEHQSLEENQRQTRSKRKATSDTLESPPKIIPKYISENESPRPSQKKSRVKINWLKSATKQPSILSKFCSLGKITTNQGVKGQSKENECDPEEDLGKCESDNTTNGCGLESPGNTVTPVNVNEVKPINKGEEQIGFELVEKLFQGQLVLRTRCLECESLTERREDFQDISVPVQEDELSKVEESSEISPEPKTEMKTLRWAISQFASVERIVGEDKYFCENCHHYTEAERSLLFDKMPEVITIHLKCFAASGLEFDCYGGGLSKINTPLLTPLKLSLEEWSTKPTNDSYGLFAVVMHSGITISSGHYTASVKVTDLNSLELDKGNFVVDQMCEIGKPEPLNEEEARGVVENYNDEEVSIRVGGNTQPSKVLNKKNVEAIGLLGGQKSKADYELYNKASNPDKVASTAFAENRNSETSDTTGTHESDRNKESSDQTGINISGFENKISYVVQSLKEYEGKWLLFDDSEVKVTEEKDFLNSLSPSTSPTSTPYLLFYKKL
Sequence (Q8TAF3 whole entry, looked up): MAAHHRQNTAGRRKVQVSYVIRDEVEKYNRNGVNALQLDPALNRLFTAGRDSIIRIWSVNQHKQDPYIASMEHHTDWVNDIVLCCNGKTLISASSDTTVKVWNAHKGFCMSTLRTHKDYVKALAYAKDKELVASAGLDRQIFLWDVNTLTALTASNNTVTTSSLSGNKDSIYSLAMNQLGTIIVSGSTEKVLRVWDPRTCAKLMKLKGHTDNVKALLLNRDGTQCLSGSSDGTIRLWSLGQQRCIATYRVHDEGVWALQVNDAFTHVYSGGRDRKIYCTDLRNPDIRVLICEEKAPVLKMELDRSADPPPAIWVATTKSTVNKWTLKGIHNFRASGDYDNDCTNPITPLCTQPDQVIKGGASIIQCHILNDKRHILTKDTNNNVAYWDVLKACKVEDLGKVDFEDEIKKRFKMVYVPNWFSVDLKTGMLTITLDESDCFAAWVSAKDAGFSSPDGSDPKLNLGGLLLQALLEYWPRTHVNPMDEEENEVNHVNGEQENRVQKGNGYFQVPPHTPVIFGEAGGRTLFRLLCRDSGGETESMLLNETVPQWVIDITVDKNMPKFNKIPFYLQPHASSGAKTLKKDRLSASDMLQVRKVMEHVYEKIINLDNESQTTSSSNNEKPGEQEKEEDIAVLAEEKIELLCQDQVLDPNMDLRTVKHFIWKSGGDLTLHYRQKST
Assay: Inhibitors of USP1/UAF1: Hit Validation in USP1 Diubiquiting Gel Assay
Conditions: USP1/UAF1 K63 diubiquitin cleavage, SDS-PAGE gel
Description: Deubiquitinating enzymes (DUBs) are a class of enzymes that can cleave isopeptide bond formed between the C-terminal carboxylate of ubiquitin and a lysine side-chain amino group on the target protein. Among them, ubiquitin specific proteases (USPs) constitute the largest DUB family. Human USPs are emerging as promising targets for pharmacological intervention because of their connection to a number of human diseases, including prostate, colon and breast cancer (1, 2), pediatric acute lymphoblastic leukemia (3), and familial cylindromatosis (4). The advantage of inhibiting USPs lies in the potential specificity of therapeutic intervention that can lead to better efficacy and reduce nonspecific side effects. In a collaboration between the University of Delaware and the NIH Chemical Genomics Center, a high-throughput screen assay was developed to screen for USP1/UAF1 inhibitors. This miniaturized assay has a fluorescent read-out and is used to screen the NIH Molecular Libraries Small Molecule Repository (MLSMR) in order to identify a small molecule that inhibits USP1. Follow-up assays have also been developed to further test the hits from the primary screen. This assay validates the hits identified from the primary screen using a USP1 diubiquiting gel assay. NIH Chemical Genomics Center [NCGC] NIH Molecular Libraries Probe Centers Network [MLPCN] MLPCN Grant: DA030552 Assay Submitter (PI): Zhihao Zhuang, University of Delaware 1. Priolo, C., et al. (2006) The isopeptidase USP2a protects human prostate cancer from apoptosis. Cancer Res 66, 8625-8632 2. Popov, N., et al. (2007) The ubiquitin-specific protease USP28 is required for MYC stability. Nat Cell Biol 9, 765-774 3. De Pitta, C., et al. (2005) A leukemia-enriched cDNA microarray platform identifies new transcripts with relevance to the biology of pediatric acute lymphoblastic leukemia. Haematologica 90, 890-898 4. Kovalenko, A., et al. (2003) The tumour suppressor CYLD negatively regulates NF-kappaB signalling by deubiquitination. Nature 424, 801-805
The inhibition assay contains 100 nM for USP1/UAF1, 2 microM K63 linked diubiquitin, and inhibitors at varied concentrations (0.08 microM - 114 microM). The reaction was allowed for 1 hour at 37 degrees C, and quenched by the addition of Laemmli sample buffer. The reaction product was separated on a 20% denaturing SDS-PAGE gel and stained with Coomassie Blue. The intensity of the individual diubiquitin and monoubiquitin band was quantified using Quantity One 4.3.1 (Biorad, Hercules, CA). The percentage of the conversion was determined and used to calculate the reaction rate. The rate was plotted against inhibitor concentrations and fitted to determine the IC50 values using GraphPad Prism (GraphPad Software, Inc. La Jolla, CA).

Potency, active:
COc1ccccc1-c1cc(NCc2ccccc2)ncn1 10.9 µM, FC(F)(F)c1ccccc1-c1nc(NCc2cccs2)c2ccccc2n1 3.3 µM, c1ccc2c(Nc3ccncc3)nc(-c3ccc4c(c3)OCO4)nc2c1 28.6 µM, COc1ccccc1-c1nccc(NCc2ccccc2)n1 16.9 µM, COc1ccccc1CNc1nc(-c2ccc(N(C)C)cc2)nc2ccccc12 10 µM, Cc1cccc(CNc2cc(-c3ccccc3C)ncn2)c1 26.3 µM, COc1ccccc1-c1nccc(NCc2cccc(C)c2)n1 18.8 µM, FC(F)(F)c1ccccc1-c1nccc(NCc2ccccc2)n1 9.6 µM, Clc1ccccc1-c1nccc(NCc2ccccc2)n1 20 µM, COc1ccccc1CNc1ccnc(-c2ccccc2C(F)(F)F)n1 4.2 µM, COc1cccc(-c2nccc(NCc3cccc(C)c3)n2)c1 13 µM, Cc1cccc(CNc2ccnc(-c3ccccc3C(F)(F)F)n2)c1 3 µM, COc1ccccc1-c1nc(NCc2ccccc2)c2ccccc2n1 6.4 µM, Cc1noc(C)c1-c1nc(NCc2cccs2)c2ccccc2n1 5 µM, N#Cc1cccc(-c2ccc3ncnc(NCc4ccccc4)c3c2)c1 26.6 µM, Cc1ccccc1-c1nc(NCc2cccs2)c2ccccc2n1 6 µM, COc1ccc(CNc2ccnc(-c3ccccc3C(F)(F)F)n2)c(OC)c1 4.5 µM, COc1ccc(CNc2nc(-c3ccccc3OC)nc3ccccc23)c(OC)c1 14.5 µM, COc1ccccc1-c1nc(NCc2cccs2)c2ccccc2n1 21.3 µM

outcome, inactive:
FC(F)(F)c1ccccc1-c1nc(NCc2cccnc2)c2ccccc2n1, Cc1ccccc1-c1nc(NCc2cccnc2)c2ccccc2n1, Fc1ccc(Nc2nc(-c3cccnc3)nc3ccccc23)cc1, FC(F)(F)c1ccccc1-c1nccc(NCc2cccs2)n1, Cc1cccc(CNc2ccnc(-c3ccccc3Cl)n2)c1
